For test [1], the target named is ATP-dependent translocase ABCB1 (Homo sapiens) (UniProt P08183). As to the kind of experiment: P-glycoprotein substrate transport blockade – cell-based (AID 377; in the data active = fluorescence slope change above about 50%). Particulars: MDR1-expressing cells, fluorescent substrate accumulation slope; stronger effect = higher value; concentration not given here.
Test [2] is described as follows: GFP-Q80 aggregate reduction, neuronal-like cells, cell-based, NGF-treated PC12, GFPQ80 (AID 1614).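 Note: lower means fewer inclusions and 0 means no inclusions at all.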 As to conditions: PC12 NGF-treated GFP-polyQ80 inclusion reduction.
A short description of test [3]: compounds altering circadian rhythm period length – cell-based, LOPAC library, luminescence reporter (AID 2774).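 Note: values are relative to mean of DMSO wells on each plate.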 Particulars: circadian reporter cells, at 7 µM, actives lie on both sides.
In test [4] the test system is Hepatitis C virus NS3 helicase. As to the kind of experiment: blockers of NS3h binding to ssDNA – biochemical, fluorescence polarization, LOPAC1280 library, primary screen (AID 687035; in the data active = inhibition above about 37%). Particulars: Purified HCV NS3 helicase, Cy5-dT15 ssDNA binding fluorescence polarization; stronger effect = higher value; concentration not given here. (In general: Fluorescence polarisation rises when a labelled molecule tumbles more slowly, as on binding a larger partner.)

A short description of test [5]: compounds altering Cy5-DNA-NS3h complex signal – biochemical, LOPAC1280, artefact control for HCV NS3 helicase inhibitor project (AID 687037). Particulars: Cy5-DNA-NS3h complex fluorescence interference counterscreen. A general note: Counterscreens check selectivity or assay interference.
Test [6] can be described thus: blockers of cellular phospholipid synthesis – cell-based, LOPAC library, screen 4, primary screen (AID 1347384). Particulars: animal cells, phospholipid biosynthesis inhibition screen; at 10 µM.
Test [7] can be described thus: viability loss in pontine glioma line – cell-based, SU-DIPG-XVII, MIPE5.0, CellTiter-Glo, qHTS, dose response (AID 1347060; cut-off not given, nearly all actives have AC50 up to about 26 µM). Particulars: CellTiter-Glo ATP luminescence.
A short description of test [8]: viability loss in pontine glioma line – cell-based, JHH-DIPG-1, MIPE4.0, CellTiter-Glo, qHTS, dose response (AID 1347062; cut-off not given, nearly all actives have AC50 up to about 27 µM). As to conditions: JHH-DIPG-1 viability, CellTiter-Glo ATP luminescence.
Test [9] can be described thus: viability loss in pontine glioma line – cell-based, SU-DIPG-XIII, MIPE5.0, CellTiter-Glo, qHTS, dose response (AID 1347064; cut-off not given, nearly all actives have AC50 up to about 23 µM). As to conditions: CellTiter-Glo ATP luminescence. In general terms: ATP-based viability assays read luminescence as a measure of living cells.
Test [10] in a line: viability loss in pontine glioma line – cell-based, SU-DIPG-XXV, MIPE5.0, CellTiter-Glo, qHTS, dose response (AID 1347065; cut-off not given, nearly all actives have AC50 up to about 26 µM;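 note: cells exposed to compound for 48 hours before ATP readout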). Particulars: CellTiter-Glo ATP luminescence.
Test [11] in a line: JHH-DIPG-1 glioma cell viability, MIPE5.0 library, CellTiter-Glo luminescence, qHTS (AID 1347067; cut-off not given, nearly all actives have AC50 up to about 26 µM;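 note: cells exposed to compound for 48 hours before readout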). Particulars: JHH-DIPG-1 glioma viability, CellTiter-Glo ATP luminescence.
Test [12] in a line: growth inhibition of DIPG cells – cell-based, MIPE5.0 library, qHTS (AID 1347068; cut-off not given, nearly all actives have IC50 up to about 30 µM). Particulars: SU-DIPG-XXV viability.
A short description of test [13]: viability loss in pontine glioma line – cell-based, SU-DIPG-XIII, MIPE4.0, CellTiter-Glo, qHTS, dose response (AID 1347061; cut-off not given, nearly all actives have AC50 up to about 37 µM;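 note: cells exposed to compound for 48 hours before readout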). As to conditions: CellTiter-Glo ATP luminescence.
A short description of test [14]: viability loss in pontine glioma line – cell-based, SU-DIPG-IV, MIPE4.0, CellTiter-Glo, qHTS, dose response (AID 1347063; cut-off not given, nearly all actives have AC50 up to about 30 µM;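 note: compound exposure lasted 48 hours before the viability readout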). Particulars: CellTiter-Glo ATP luminescence.
Test [15] can be described thus: growth inhibition of DIPG cells – cell-based, MIPE4.0 library, CellTiter-Glo luminescence, qHTS (AID 1347066; cut-off not given, nearly all actives have AC50 up to about 30 µM;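 note: cells exposed to compound for 48 hours before readout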). Particulars: SU-DIPG-VI viability, CellTiter-Glo ATP luminescence.

By inhibition is commonly meant the relative decrease from the control value, in per cent.

Inconclusive results are not listed. Calls of active or inactive are those of the source. Unless noted, the rule behind the calls is not given here.

Sequence of ATP-dependent translocase ABCB1 (Homo sapiens) (P08183 whole entry, looked up): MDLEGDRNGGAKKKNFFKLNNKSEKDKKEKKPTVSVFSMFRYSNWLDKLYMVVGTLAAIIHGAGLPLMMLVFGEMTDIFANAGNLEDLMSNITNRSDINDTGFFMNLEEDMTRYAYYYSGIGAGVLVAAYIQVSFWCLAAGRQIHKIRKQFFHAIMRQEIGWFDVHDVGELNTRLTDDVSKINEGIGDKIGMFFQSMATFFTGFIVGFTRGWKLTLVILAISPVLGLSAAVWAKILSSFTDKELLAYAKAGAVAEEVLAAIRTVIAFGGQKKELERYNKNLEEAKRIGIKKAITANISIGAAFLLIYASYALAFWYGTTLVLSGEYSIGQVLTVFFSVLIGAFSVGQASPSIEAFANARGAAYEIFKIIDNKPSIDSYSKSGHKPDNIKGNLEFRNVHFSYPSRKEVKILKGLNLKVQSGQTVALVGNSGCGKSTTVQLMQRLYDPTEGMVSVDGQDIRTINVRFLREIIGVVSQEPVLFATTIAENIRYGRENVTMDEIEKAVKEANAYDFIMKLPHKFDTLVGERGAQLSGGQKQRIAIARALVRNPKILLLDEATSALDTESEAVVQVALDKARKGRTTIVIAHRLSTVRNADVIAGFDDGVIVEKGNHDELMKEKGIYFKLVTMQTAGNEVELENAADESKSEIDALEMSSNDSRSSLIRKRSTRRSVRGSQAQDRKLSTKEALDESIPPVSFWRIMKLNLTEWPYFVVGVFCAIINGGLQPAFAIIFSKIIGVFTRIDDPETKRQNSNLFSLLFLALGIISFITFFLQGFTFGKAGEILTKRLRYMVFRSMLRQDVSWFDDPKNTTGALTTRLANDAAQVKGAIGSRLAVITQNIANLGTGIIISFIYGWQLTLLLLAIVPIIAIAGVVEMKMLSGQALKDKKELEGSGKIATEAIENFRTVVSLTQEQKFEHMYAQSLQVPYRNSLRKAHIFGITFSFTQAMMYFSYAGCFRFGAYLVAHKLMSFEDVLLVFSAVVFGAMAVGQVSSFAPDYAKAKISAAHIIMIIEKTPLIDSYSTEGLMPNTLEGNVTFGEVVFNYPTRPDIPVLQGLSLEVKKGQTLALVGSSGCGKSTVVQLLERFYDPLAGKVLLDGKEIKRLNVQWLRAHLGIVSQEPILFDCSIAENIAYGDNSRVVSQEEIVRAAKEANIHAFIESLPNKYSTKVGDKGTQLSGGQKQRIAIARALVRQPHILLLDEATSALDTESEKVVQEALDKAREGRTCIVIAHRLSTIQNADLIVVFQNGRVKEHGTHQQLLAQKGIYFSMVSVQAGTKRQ

With `CC[N+](C)(C)c1cccc(O)c1`, the fluorescence slope change in test [1] is 82.5% (active). In [2], the inclusion score is 2. Besides, in test [3], the period change was 0.07 h (inactive). Moreover, in test [4], the inhibition is -3% (inactive). In [5], the fluorescence ratio (interference) was 1 (inactive). The molecule was classed as inactive in test [6].
As to `C=C(CC)C(=O)c1ccc(OCC(=O)O)c(Cl)c1Cl`, in test [1], the fluorescence slope change is 85.9% (active).
Take `CC(C)[N+](C)(CCOC(=O)C1c2ccccc2Oc2ccccc21)C(C)C`: in test [1], the fluorescence slope change is 80.1% (active). Moreover, the inclusion score in [2] turned out to be 2. The period change in test [3] was 0.06 h (inactive). For the same molecule, the inhibition in test [4] is 0% (inactive). For the same molecule, the fluorescence ratio (interference) in test [5] is 1 (inactive). Moreover, the molecule was classed as inactive in test [6].
With `Cc1ccc(Cl)c(Nc2ccccc2C(=O)O)c1Cl`, the fluorescence slope change in test [1] is 27.6% (inactive). Besides, in test [2], the inclusion score came out at 2. The period change in test [3] was 0.13 h (inactive). Further, in test [4], the inhibition is 0% (inactive). The fluorescence ratio (interference) in test [5] was 1 (inactive). Besides, in test [6], the call was inactive.
With `O=C1NC(=O)C(c2ccccc2)(c2ccccc2)N1`, the inclusion score in [2] came to 2. Also, the period change in test [3] was 0.02 h (inactive). Further, in test [4], the inhibition was 1% (inactive). Further, the fluorescence ratio (interference) in test [5] is 1 (inactive). The result in test [6] was inactive.
Consider `c1ccc2c(c1)CCCC2C1=NCCN1` (stereo unspecified), for which the fluorescence slope change in test [1] was 13.8% (inactive). In addition, the inclusion score in test [2] came out at 2. The period change in [3] is -0.02 h (inactive). Moreover, the inhibition in [4] was -3% (inactive). The fluorescence ratio (interference) in [5] was 1 (inactive). The molecule was called inactive in test [6].
`NS(=O)(=O)c1cc(C2(O)NC(=O)c3ccccc32)ccc1Cl` (stereo unspecified): the fluorescence slope change in [1] is 22.1% (inactive). This molecule also returned an inclusion score in test [2] of 2.
Regarding `CN(C)C(=O)Oc1ccc[n+](C)c1`, the inclusion score in test [2] was 2. The period change in test [3] was 0.015 h (inactive). In addition, in [4], the inhibition is -1% (inactive). In addition, the fluorescence ratio (interference) in test [5] was 1 (inactive). Moreover, the molecule was classed as inactive in test [6].
With `CC(C)(C)NCC(O)c1cc(O)cc(O)c1` (stereo unspecified), the fluorescence slope change in [1] is 23.2% (inactive). This molecule also yielded an inclusion score in test [2] of 2. The period change in test [3] is 0.03 h (inactive). In addition, in test [4], the inhibition was -2% (inactive). For the same molecule, in test [5], the fluorescence ratio (interference) is 1 (inactive). Moreover, the call in [6] was inactive.
In the case of `Nc1nc(N)c2nc(-c3ccccc3)c(N)nc2n1`, the period change in test [3] is 0.185 h (inactive). The inhibition in test [4] is -2% (inactive). Also, the fluorescence ratio (interference) in test [5] was 1 (inactive). For the same molecule, the call in [6] was inactive.
In test [2], `c1ccc2c(CC3=NCCN3)cccc2c1` returned an inclusion score of 1.5.
Regarding `C[C@H]1C[C@@H]2[C@H]([C@@H](O)C[C@@]3(C)[C@H]2CC[C@]3(O)C(=O)CO)[C@@]2(C)C=CC(=O)C=C12`, in test [1], the fluorescence slope change was 127% (active). Further, the call in test [7], in test [8], in test [9], in test [10], in [11] and in test [12] was inactive.
Take `CC(C)C1CCC(C(=O)N[C@H](Cc2ccccc2)C(=O)O)CC1` (stereo partly specified): the outcome in [7], in [13], in test [8], in test [14], in test [9] and in test [10] was inactive. In addition, the molecule was called inactive in [15], in test [11] and in test [12].
`Cc1cccc(Nc2ccccc2C(=O)O)c1C`: the inclusion score in test [2] came to 1.5.
In test [2], `CC(=O)OCC[N+](C)(C)C` showed an inclusion score of 2.
With `C[C@]12CCC(=O)C=C1CC[C@@H]1[C@@H]2C(=O)C[C@@]2(C)[C@H]1CC[C@]2(O)C(=O)CO`, the fluorescence slope change in [1] is 29.4% (inactive). In test [3], the period change was -0.215 h (inactive). Further, the inhibition in test [4] was 1% (inactive). Besides, the fluorescence ratio (interference) in test [5] is 1 (inactive). The outcome in test [6] was inactive.

These data come from PubChem BioAssay.
